The whole screen tested about 340,000 compounds, of which about 3,300 (0.97%) were called active. Not shown: some 9% with an inconclusive outcome. Calls follow the shape of the dose curve; as a rule, active = well fitted inhibition curve with a large enough effect; inconclusive = small, poorly fitted or top-dose-only effect, or effect the other way; inactive = flat fitted curve, though single readings scatter. The list shows a part of the results.
Assay: qHTS Assay for Modulators of miRNAs and/or Inhibitors of miR-21; also: nearly all actives have a fitted effect of over 55% in size
Conditions: HeLa miR-21-FLuc reporter, luciferase luminescence, 48 h; actives lower the signal
How it was run: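 HeLa cells endogenously expressing miR-21, stably carrying CMV-driven firefly luciferase with a downstream miR-21 binding site, 2000 cells/well. Titrations up to approximately 40 uM, 48 hours; luciferase luminescence read.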
Potency is read from the fitted curve at half-maximal effect.

Potency, active:
Cc1cc(Cl)c2oc(C(=O)N(C)C3CCOC3)c(C)c2c1 (stereo not given) 14.7 µM
COC(=O)c1sc(-c2cccs2)cc1N 8.26 µM
O=c1[nH]c(COc2ccc(Br)cc2Cl)nc2ccccc12 2.61 µM
COc1ccc(NC(=O)c2ccc(-c3ccccc3Cl)o2)cc1 7.36 µM
CCc1ccc(N2C(=O)Cc3c2nc(N)c(C#N)c3N)cc1 16.5 µM
CCOC(=O)CSc1nc(N)c(C#N)cc1C#N 8.26 µM
c1ccc(CCn2nnc3ccccc32)cc1 14.7 µM
CCc1ccc(C(=O)NC(=S)Nc2ccc3c(c2)OCCO3)cc1 2.07 µM
CNC(=O)c1ccc(-c2nc(-c3ccccc3)cs2)cc1 3.29 µM
O=C(O)c1cccc(N/N=C/c2ccc(-c3ccccc3)cc2)c1 0.147 µM
O=C(c1cccc(C(F)(F)F)c1)C1CCCN(C(=O)CN2CCCC2=O)C1 (stereo not given) 3.29 µM
Cc1ccsc1/C=C1\CCC(C2CCCC2)C1=O (stereo not given) 3.69 µM
COc1ccc2ccccc2c1/C=N/Nc1cccc(C(=O)O)c1 6.56 µM
N/C(Cc1cccs1)=N\OC(=O)COc1ccccc1Cl 14.7 µM
S=C1c2ccccc2CN1c1ccccc1 9.27 µM
Nc1c(C(=O)c2cccs2)sc2nsc(SCCN3CCCCC3)c12 4.14 µM
COc1cc2ccccc2cc1C(=O)Nc1ccc(C)cn1 0.656 µM
O=c1[nH]c(/C=C/c2ccc(Br)cc2)nc2ccccc12 0.369 µM
COc1ccc(OCc2cc(C(=O)N3CCCC(OC)C3)no2)c2ccccc12 (stereo not given) 16.5 µM
COCc1cc(C)nc2sc(C(=O)Nc3ccccc3O)c(N)c12 13.1 µM
COC(=O)c1ccc(COc2ccc(C)cc2[N+](=O)[O-])o1 13.1 µM
COc1c2c(cc3oc(=O)ccc13)OC(C)(C)C=C2 18.5 µM
COc1ccc(-c2coc3cc(O)ccc3c2=O)cc1OC 13.1 µM
COc1ccc(NC(=O)n2ncc3cc(Cl)ccc32)cc1OC 8.26 µM
COc1ccc2c(c1)CCC/C2=N\NC(=O)c1ccoc1C 2.93 µM
CCOC(=O)c1ccc(Nc2cnc3ccccc3n2)cc1 1.47 µM
COc1ccc(OCC(=O)Nc2cc(-c3nc4ccccc4s3)ccc2C)cc1 4.65 µM
CCCn1cnc2cc(NCc3cccs3)ccc21 7.36 µM
O=C(COc1ccc(F)cc1)N1CCC(c2ccccc2)C1 (stereo not given) 13.1 µM
CCOc1ccc(N/C=C/C(=O)c2ccc(OC)c(OC)c2)cc1 9.27 µM
O=C(COc1ccc2ccccc2c1Br)NC(=S)Nc1cccc(CO)c1 20.7 µM
Cc1ccc(SC[C@H](CC(C)C)N2CCN(C)CCC2=O)cc1 10.4 µM
C/C(=C\C(=O)c1ccc(C)cc1)Nc1cccc(O)c1 3.29 µM
CCc1nn2c(=O)cc(COC(=O)c3cccs3)nc2s1 9.27 µM
CCCCN1CCc2c([nH]c3ccc(C)cc23)C1=O 0.826 µM
CC(=O)N1CCC(=NNC(=O)c2cccs2)CC1 3.69 µM
Cc1ncc(CO)c(/C=N/N=C/c2ccccc2O)c1O 13.1 µM
N#Cc1ccccc1OCC(=O)NC(=O)NCc1ccco1 6.56 µM
O=C(N/N=C/C(Cl)=C\c1ccccc1)c1cccs1 1.85 µM
COC(=O)c1ccc(COc2ccc(C(C)(C)C)cc2)o1 10.4 µM
Clc1ccc(-c2nc(-c3cnccn3)no2)cc1 0.521 µM
O=C(O)c1cc(N/N=C/c2ccc(-c3ccc(F)cc3)o2)ccc1Cl 16.5 µM
Fc1ccccc1CSc1nnc(-c2cccs2)o1 3.29 µM
CSc1ccccc1OCc1cc(C(=O)NCc2cccc(C)n2)no1 7.36 µM
Cn1cc(Cl)c(C(=O)N/N=C/c2ccc3c4c(cccc24)CC3)n1 1.65 µM
Cc1ccsc1C(=O)NNC(=O)C1CCCCC1C(=O)O (stereo not given) 1.85 µM
Nc1ccc(O)c2c(=O)cc(-c3ccccc3Cl)oc12 3.29 µM
N#CC1CC(c2ccccc2)=NN1c1ccccc1[N+](=O)[O-] (stereo not given) 5.85 µM
O=C(Nc1cc2c(cc1Br)OCCO2)c1ccco1 6.56 µM
O=C(c1ccc(F)cc1)N1CCC(c2ccccc2)C1 (stereo not given) 7.36 µM
COc1ccc(CNC(=O)Nc2cccc(Cl)c2)cc1 3.69 µM
Cc1ccc(/C(N)=N/OC(=O)c2ccc(Cl)cc2Cl)cc1 1.04 µM
CN(C)/N=C/c1ccc(OS(=O)(=O)c2ccccc2)cc1 3.29 µM
c1cn2c(Nc3ccc4c(c3)OCCO4)c(-c3ccc(N4CCOCC4)cc3)nc2cn1 6.56 µM
CCC(=O)Nc1ccc2oc(-c3cccnc3)nc2c1 8.26 µM
Cc1cc(C)c2c(N)c(C(=O)N/N=C/c3cccs3)sc2n1 1.47 µM
COCCC1CCCCN1C(=O)c1ccc2nc(Cc3ccccc3F)oc2c1 (stereo not given) 4.14 µM
CSc1nc(N)n2nc(-c3ccc(Cl)cc3)cc2n1 0.826 µM
Nc1ccc(Oc2cc(N)cc(Oc3ccccc3)c2)cc1 8.26 µM
Cc1c(C(=O)OC2CCC(C)CC2)[nH]c2c1C(=O)CCC2 (stereo not given) 0.464 µM
O=C(COc1ccccc1F)Nc1ccc2c(c1)OCCO2 1.17 µM
CC1CC1C(=O)OCC(=O)Nc1ccc(N=Nc2ccccc2)cc1 (stereo not given) 1.47 µM
Cc1cccc2c1-c1sc(C(=O)N3CCCCC3)cc1CO2 3.69 µM
O=C(O)c1ccc(/C=C/c2ccc3cccc(O)c3n2)cc1 4.14 µM
COc1ccc(Nc2oc(-c3ccc(OC)cc3)nc2C#N)cc1 2.93 µM
CCc1cc2cc(C(=O)Nc3ccc(F)cc3)sc2s1 1.65 µM
COc1ccc(OCc2cc(C(=O)N3CCCC(O)C3)no2)c2ccccc12 (stereo not given) 5.85 µM
O=C(Nc1cccc2ccccc12)c1onc2c1CCCC2 5.85 µM
O=C(NCC1CCCO1)c1sc2ccccc2c1Cl (stereo not given) 3.29 µM
COc1ccc(NC(=S)NC(=O)c2ccc(Br)o2)cc1 3.29 µM
